Experimental data taken from PubChem BioAssay (NCI).
The panel holds about 83,000 compounds, 20% with a hit somewhere; the sample as a whole holds those more often.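 Method: cells in 96-well plates; compound added at one concentration; 48 h incubation; percent growth measured; values under 10 scored active.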 The source made the active and inactive calls.

How the values were obtained:
Test in all cases: NCI-60 one-dose screen, 48 h (100 = growth as untreated, 0 = no growth, -100 = all killed)
Conditions in all cases: 10 µM unless noted
[1] = system: HCT-15 colon
[2] = system: HT29 colon
[3] = system: SNB-75 CNS
[4] = system: SNB-19 CNS
[5] = system: U251 CNS
[6] = system: PC-3 prostate
[7] = system: SK-MEL-5 melanoma
[8] = system: UACC-62 melanoma
[9] = system: LOX IMVI melanoma
[10] = system: SK-MEL-28 melanoma
[11] = system: SK-MEL-2 melanoma
[12] = system: EKVX NSCLC
[13] = system: SN12C renal
[14] = system: UO-31 renal
[15] = system: TK-10 renal
[16] = system: ACHN renal
[17] = system: CAKI-1 renal
[18] = system: A498 renal
[19] = system: CCRF-CEM leukemia
[20] = system: MOLT-4 leukemia

Measured: growth

C#Cc1c(I)n(C2OC(CO[Si](C)(C)C(C)(C)C)C3OC(C)(C)OC32)c(=O)[nH]c1=O (stereo unspecified)
inactive: [2] 38.6% | [3] 86.8% | [4] 94.2% | [7] 96.6% | [8] 82.1% | [11] 59.9% | [12] 96.7% | [13] 89.7% | [16] 49.7% | [17] 74.2% | [18] 102%
active: [1] -9.25% | [5] 3.76% | [6] -61.1% | [9] -80.6% | [10] -56.7% | [14] -77.3% | [15] -62.3% | [19] -29.7% | [20] -25.5%

Cc1[nH]c(C(=O)Nc2ccc(C(N)=O)cc2OC(C)C)c(Cl)c1Cl
inactive: [1] 96.1% | [2] 111% | [3] 93.3% | [4] 99% | [5] 98.2% | [6] 99.3% | [7] 99.3% | [8] 106% | [9] 96.1% | [10] 106% | [11] 100% | [12] 86.3% | [13] 99.9% | [14] 74.4% | [15] 117% | [16] 97.2% | [17] 105% | [18] 84.3% | [19] 92.5%

CCCCCCCC/C=C\CCCCCCCCOc1ccc(CC(=O)NCC[N+]2(C)CCCC2)cc1
active: [6] 9.45%
inactive: [1] 84.8% | [2] 18.4% | [3] 43.4% | [4] 38% | [5] 15.1% | [7] 79.5% | [8] 50.3% | [9] 72.8% | [10] 95.9% | [11] 103% | [12] 86.1% | [13] 42.5% | [14] 93.3% | [15] 38.5% | [16] 84.1% | [17] 50.9% | [18] 86.4% | [19] 29.5%

CCN1C(=O)N(CC)C2C1NN=c1s/c(=C\c3ccc([N+](=O)[O-])cc3)c(=O)n12 (stereo unspecified)
inactive: [1] 16.3% | [4] 31.6% | [5] 20.8% | [6] 32.6% | [7] 27.6% | [8] 27.7% | [9] 36.8% | [10] 64.1% | [11] 70.4% | [12] 52.3% | [13] 29.6% | [14] 37.5% | [15] 69.1% | [16] 41.9% | [17] 37.1% | [18] 18.6% | [19] 11.2%
active: [2] 5.2% | [3] 0.315%

CC1(C)CC[C@]2(CO)CC[C@]3(C)C(=CC[C@@H]4[C@@]5(C)CCNCC(C)(C)[C@@H]5CC[C@]43C)[C@@H]2C1
inactive: [2] 12% | [3] 79.4% | [4] 96.9% | [5] 56.6% | [6] 59% | [7] 71.6% | [8] 94.2% | [9] 76% | [11] 53.7% | [12] 97.5% | [13] 80.5% | [14] 75.3% | [15] 95% | [16] 88% | [17] 67.3% | [18] 84.2% | [19] 73.8%
active: [1] 5.97% | [10] -29%

COc1ccc(C2CC(=O)Oc3c(OC)c4c(c(OC)c32)OCO4)cc1 (stereo unspecified)
inactive: [1] 87.6% | [2] 99.4% | [3] 98.6% | [4] 107% | [5] 99.6% | [6] 106% | [7] 105% | [8] 91.1% | [9] 90.3% | [10] 95.6% | [11] 101% | [12] 101% | [13] 98% | [14] 84.7% | [15] 96.4% | [16] 103% | [17] 96.8% | [18] 88.7% | [19] 88.9%

COc1ccc(C(=O)C2OC3=C(C(=O)CC(C)(C)C3)C2c2cccc(Oc3ccccc3)c2)cc1 (stereo unspecified)
inactive: [1] 89.3% | [2] 91.1% | [3] 86.9% | [4] 92.8% | [5] 88.9% | [6] 81.3% | [7] 90.7% | [8] 72.6% | [9] 92.3% | [10] 103% | [11] 93.4% | [12] 85% | [13] 89.5% | [14] 74% | [15] 91.5% | [16] 91.8% | [17] 81.7% | [18] 62.9% | [19] 84% | [20] 83.4%

CCOC(=O)c1c(C)n2c(=O)cc(C)c3c(OC(C)=O)c(OC(C)=O)cc1c32
active: [19] 3.61%
inactive: [1] 41.2% | [2] 102% | [3] 74.1% | [4] 72% | [5] 50.9% | [6] 59.2% | [7] 50.3% | [8] 76.2% | [9] 42.4% | [10] 64.7% | [11] 87% | [12] 93.1% | [13] 74.3% | [14] 71% | [15] 96% | [16] 58.3% | [17] 72.2% | [18] 116% | [20] 19.3%

COc1cc2c(cc1-c1c(C)noc1C)ncc1nc(C3CCOCC3)n(C3CCC(OC(F)F)CC3)c12 (stereo unspecified)
inactive: [1] 33.2% | [2] 25.9% | [3] 12.9% | [4] 75.3% | [5] 75.8% | [6] 44.8% | [7] 27.2% | [8] 25.4% | [9] 24% | [10] 71.1% | [11] 63.5% | [12] 60.9% | [13] 79.8% | [14] 14.5% | [15] 21.4% | [16] 54.2% | [17] 42.6% | [18] 41.7% | [19] 58.9% | [20] 68.6%

Cc1cc(=O)oc2cc(Oc3nc(-c4ccccc4)cn4c(-c5ccccc5)cnc34)ccc12
inactive: [1] 68.6% | [2] 53.2% | [4] 64.4% | [5] 67.3% | [6] 39.2% | [7] 38.3% | [8] 81.4% | [9] 56.4% | [10] 67.6% | [11] 51.9% | [12] 66.8% | [13] 67.6% | [14] 40.8% | [15] 80.5% | [16] 48.6% | [17] 85.2% | [19] 77.6%
active: [3] -1.39% | [18] 9.88%

C#CCOc1cccc(Nc2ncnc3c(NC(=O)CCl)cccc23)c1
active: [1] -37.9% | [2] -77.1% | [5] -69.2% | [6] 2.88% | [7] -89.2% | [9] -79.7% | [12] -19.8% | [13] 6.82% | [16] -72.4% | [19] -57.5%
inactive: [3] 74.8% | [4] 20.1% | [8] 21.8% | [10] 75% | [11] 36.5% | [14] 35.4% | [15] 63.7% | [17] 54.9% | [18] 101%

COc1cc(/C=C/C(=O)c2ccc(-n3cc(CN4CCN(c5cc6c(cc5F)c(=O)c(C(=O)O)cn6C5CC5)CC4)nn3)cc2)cc(OC)c1OC
inactive: [1] 90.6% | [2] 99.2% | [3] 85.7% | [4] 76.7% | [5] 68.4% | [6] 84.7% | [7] 79.7% | [8] 72.8% | [9] 55.7% | [10] 92% | [11] 102% | [12] 80.8% | [13] 58.8% | [14] 65.4% | [15] 97.8% | [16] 93.4% | [17] 68.7% | [18] 34.9% | [19] 34.6%

COc1cc2c(cc1OC)CC[N+](CCC[N+](C)(C)C)=C2
inactive: [1] 101% | [2] 88.5% | [3] 80.2% | [4] 110% | [5] 98.9% | [6] 83.9% | [7] 104% | [8] 110% | [9] 99.3% | [10] 98.7% | [11] 88.9% | [12] 100% | [13] 98% | [14] 91.1% | [15] 80.5% | [16] 104% | [17] 96.3% | [18] 104% | [19] 97.9%

Cc1cc2c(C(C)C)c(O)c(O)c(/C=N/O)c2c(O)c1-c1c(C)cc2c(C(C)C)c(O)c(O)c(/C=N/O)c2c1O
active: [2] 1.38% | [5] 1.13% | [8] 9.12% | [9] -22.9% | [11] -10.2% | [15] 0.867% | [20] -7.59%
inactive: [1] 29.3% | [3] 80.3% | [4] 30.4% | [6] 27.9% | [7] 16.3% | [10] 19.8% | [12] 27.2% | [13] 43.7% | [14] 24.7% | [16] 24% | [17] 26.6% | [18] 57.2% | [19] 10.1%

COc1ccc(CNc2ccc3nc(CCC4CCCCC4)[nH]c3c2)cc1
inactive: [1] 42% | [2] 18.4% | [3] 69.4% | [4] 84% | [5] 60.9% | [6] 59.1% | [7] 38% | [8] 69.9% | [9] 81.5% | [10] 76.4% | [11] 87% | [12] 79.1% | [13] 68% | [14] 33.9% | [15] 86.4% | [16] 93.4% | [17] 72.2% | [18] 53.2% | [19] 69.2% | [20] 52.9%
